# Where “and” joins values, the source holds several entries; their conditions need not be identical. Equal entries are not always repeated.
# Key:
# [1] = molecular target: T1, Mitogen-activated protein kinase 12 (Homo sapiens) (UniProt P53778); conditions: at 1 µM;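 further: values are averaged p38gamma kinase inhibition readings, compounds tested at 1 µM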
# T1 sequence (whole entry): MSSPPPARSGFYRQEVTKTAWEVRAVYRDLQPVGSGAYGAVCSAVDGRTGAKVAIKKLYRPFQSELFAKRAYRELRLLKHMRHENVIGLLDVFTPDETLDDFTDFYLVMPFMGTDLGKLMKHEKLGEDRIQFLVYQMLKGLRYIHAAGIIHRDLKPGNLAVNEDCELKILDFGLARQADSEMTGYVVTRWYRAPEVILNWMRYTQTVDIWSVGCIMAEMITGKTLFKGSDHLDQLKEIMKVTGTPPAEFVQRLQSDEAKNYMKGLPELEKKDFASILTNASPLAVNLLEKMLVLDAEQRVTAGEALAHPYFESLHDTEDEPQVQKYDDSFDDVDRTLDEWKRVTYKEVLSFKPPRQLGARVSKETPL
# [2] = molecular target: SRSF protein kinase 1 (Homo sapiens) (UniProt Q96SB4); conditions: at 0.1 µM
# Sequence of SRSF protein kinase 1 (Homo sapiens) (Q96SB4 whole entry, canonical isoform): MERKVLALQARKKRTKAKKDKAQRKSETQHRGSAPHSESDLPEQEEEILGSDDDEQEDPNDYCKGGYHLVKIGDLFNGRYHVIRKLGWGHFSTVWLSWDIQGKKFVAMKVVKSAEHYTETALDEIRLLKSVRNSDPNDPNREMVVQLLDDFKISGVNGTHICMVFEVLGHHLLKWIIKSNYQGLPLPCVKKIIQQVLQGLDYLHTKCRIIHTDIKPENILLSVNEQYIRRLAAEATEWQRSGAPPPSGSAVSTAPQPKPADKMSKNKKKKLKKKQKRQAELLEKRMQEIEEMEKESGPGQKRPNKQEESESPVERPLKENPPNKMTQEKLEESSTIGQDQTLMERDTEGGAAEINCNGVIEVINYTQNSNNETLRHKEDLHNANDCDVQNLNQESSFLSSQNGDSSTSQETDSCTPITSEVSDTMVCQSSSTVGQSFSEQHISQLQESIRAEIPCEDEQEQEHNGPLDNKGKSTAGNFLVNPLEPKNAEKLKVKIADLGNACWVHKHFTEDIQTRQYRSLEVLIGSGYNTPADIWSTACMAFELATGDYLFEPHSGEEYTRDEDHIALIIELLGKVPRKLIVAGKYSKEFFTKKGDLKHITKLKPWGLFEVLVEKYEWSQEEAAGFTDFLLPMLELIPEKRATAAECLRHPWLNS
# [3] = molecular target: SRSF protein kinase 1 (Homo sapiens) (UniProt Q96SB4); conditions: at 1 µM
# [4] = molecular target: Phosphatidylinositol 4,5-bisphosphate 3-kinase catalytic subunit alpha isoform (Homo sapiens) (UniProt P42336); conditions: at 0.1 µM
# Sequence of Phosphatidylinositol 4,5-bisphosphate 3-kinase catalytic subunit alpha isoform (Homo sapiens) (P42336 whole entry, canonical isoform): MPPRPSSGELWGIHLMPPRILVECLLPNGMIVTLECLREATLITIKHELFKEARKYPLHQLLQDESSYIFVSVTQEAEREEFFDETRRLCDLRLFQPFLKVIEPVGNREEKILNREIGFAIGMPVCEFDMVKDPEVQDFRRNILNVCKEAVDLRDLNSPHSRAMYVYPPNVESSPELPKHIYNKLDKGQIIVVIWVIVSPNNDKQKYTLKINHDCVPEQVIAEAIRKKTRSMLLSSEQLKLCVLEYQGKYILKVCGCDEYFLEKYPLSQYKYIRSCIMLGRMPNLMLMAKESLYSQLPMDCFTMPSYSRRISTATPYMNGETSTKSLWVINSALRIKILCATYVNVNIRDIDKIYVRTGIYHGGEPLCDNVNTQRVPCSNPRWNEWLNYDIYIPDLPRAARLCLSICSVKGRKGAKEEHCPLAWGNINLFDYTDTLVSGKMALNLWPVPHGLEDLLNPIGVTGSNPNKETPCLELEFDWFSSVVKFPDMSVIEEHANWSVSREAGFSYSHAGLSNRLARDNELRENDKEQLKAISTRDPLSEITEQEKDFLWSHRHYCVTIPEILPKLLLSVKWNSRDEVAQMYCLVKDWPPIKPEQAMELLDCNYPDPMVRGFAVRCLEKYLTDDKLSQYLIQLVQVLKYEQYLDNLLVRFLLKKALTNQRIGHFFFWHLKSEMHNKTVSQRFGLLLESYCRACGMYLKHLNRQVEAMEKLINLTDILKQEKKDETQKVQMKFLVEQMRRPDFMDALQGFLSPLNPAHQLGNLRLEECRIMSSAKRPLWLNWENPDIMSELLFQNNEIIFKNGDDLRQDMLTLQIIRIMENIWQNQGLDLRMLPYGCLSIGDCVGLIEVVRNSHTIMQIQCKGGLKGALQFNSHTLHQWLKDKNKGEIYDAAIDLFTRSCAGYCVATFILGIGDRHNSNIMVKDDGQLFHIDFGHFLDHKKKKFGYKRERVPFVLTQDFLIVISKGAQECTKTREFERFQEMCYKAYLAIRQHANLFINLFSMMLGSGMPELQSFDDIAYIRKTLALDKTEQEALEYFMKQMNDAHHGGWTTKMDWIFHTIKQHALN
# [5] = molecular target: Phosphatidylinositol 4,5-bisphosphate 3-kinase catalytic subunit alpha isoform (Homo sapiens) (UniProt P42336); conditions: at 1 µM
# [6] = molecular target: T2, Phosphatidylinositol 4,5-bisphosphate 3-kinase catalytic subunit delta isoform (Homo sapiens) (UniProt O00329); conditions: at 0.1 µM
# T2 sequence (whole entry): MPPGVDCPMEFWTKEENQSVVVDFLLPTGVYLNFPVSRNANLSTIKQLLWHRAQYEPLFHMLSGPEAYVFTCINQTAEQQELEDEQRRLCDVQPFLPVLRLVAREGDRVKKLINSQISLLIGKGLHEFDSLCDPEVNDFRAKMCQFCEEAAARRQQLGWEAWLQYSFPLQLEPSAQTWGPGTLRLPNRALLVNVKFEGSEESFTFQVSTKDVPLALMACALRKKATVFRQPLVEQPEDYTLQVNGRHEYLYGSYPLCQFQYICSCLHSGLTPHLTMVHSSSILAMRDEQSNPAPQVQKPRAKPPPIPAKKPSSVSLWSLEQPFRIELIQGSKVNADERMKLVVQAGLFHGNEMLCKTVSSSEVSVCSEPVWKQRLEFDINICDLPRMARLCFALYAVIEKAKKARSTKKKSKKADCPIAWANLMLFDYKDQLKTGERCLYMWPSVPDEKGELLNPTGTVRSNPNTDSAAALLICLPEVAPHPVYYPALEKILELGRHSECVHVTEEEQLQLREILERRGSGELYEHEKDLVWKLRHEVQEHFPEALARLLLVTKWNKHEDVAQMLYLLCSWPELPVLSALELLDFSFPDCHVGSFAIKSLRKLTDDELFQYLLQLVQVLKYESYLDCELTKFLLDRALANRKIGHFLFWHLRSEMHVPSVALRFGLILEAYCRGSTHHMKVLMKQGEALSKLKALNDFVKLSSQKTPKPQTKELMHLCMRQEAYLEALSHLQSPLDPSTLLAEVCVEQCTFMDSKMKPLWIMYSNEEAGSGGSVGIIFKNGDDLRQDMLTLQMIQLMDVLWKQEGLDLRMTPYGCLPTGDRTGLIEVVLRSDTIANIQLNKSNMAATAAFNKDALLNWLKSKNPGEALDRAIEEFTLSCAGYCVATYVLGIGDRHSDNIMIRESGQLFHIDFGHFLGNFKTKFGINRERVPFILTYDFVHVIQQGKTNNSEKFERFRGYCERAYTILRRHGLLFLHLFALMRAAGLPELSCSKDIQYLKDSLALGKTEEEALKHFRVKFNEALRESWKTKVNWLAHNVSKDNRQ
# [7] = molecular target: T2, Phosphatidylinositol 4,5-bisphosphate 3-kinase catalytic subunit delta isoform (Homo sapiens); conditions: at 1 µM
# [8] = molecular target: Phosphatidylinositol 4-kinase beta (Homo sapiens) (UniProt Q9UBF8); conditions: at 0.1 µM
# Sequence of Phosphatidylinositol 4-kinase beta (Homo sapiens) (Q9UBF8 2-816 limits assumed): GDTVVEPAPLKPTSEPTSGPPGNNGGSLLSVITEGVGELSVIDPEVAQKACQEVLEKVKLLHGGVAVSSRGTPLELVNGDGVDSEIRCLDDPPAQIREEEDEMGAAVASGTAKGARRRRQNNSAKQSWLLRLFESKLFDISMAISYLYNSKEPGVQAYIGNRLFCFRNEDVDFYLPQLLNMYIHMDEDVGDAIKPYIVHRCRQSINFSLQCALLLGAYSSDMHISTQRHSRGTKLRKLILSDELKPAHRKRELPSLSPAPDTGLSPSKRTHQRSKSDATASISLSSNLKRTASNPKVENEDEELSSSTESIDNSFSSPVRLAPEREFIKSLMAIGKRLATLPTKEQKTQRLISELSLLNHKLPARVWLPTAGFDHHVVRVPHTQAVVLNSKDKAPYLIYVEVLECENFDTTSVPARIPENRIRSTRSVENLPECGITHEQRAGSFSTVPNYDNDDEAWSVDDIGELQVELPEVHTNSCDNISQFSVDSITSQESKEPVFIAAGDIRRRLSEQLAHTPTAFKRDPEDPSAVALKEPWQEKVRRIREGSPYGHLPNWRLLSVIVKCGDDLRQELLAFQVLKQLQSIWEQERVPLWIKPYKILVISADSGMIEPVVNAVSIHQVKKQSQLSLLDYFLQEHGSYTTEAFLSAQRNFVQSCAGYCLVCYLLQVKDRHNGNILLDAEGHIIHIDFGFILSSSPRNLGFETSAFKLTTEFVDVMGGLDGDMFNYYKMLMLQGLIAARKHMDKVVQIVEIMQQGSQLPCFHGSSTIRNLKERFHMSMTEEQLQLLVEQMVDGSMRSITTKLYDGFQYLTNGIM
# [9] = molecular target: Phosphatidylinositol 4-kinase beta (Homo sapiens) (UniProt Q9UBF8); conditions: at 1 µM
# [10] = molecular target: Sphingosine kinase 1 (Homo sapiens) (UniProt Q9NYA1); conditions: at 0.1 µM;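 further: mean percent inhibition of SPHK1 activity, measured within the GSK PKIS screening panel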
# Sequence of Sphingosine kinase 1 (Homo sapiens) (Q9NYA1 whole entry): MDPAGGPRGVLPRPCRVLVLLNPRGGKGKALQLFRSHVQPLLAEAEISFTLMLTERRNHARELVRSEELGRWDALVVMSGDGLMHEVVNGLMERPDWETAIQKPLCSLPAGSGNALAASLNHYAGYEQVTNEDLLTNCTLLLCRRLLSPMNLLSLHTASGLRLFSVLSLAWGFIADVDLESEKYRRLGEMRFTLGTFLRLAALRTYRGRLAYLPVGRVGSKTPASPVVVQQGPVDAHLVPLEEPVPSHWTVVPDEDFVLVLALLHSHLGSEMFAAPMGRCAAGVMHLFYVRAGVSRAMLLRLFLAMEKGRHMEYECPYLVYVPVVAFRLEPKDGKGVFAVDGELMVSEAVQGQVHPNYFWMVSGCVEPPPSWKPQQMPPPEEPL
Structure (SMILES),inhibition [1],inhibition [2],inhibition [3],inhibition [4],inhibition [5],inhibition [6],inhibition [7],inhibition [8] [%],inhibition [9],inhibition [10]
COc1c(C(N)=O)cc(-c2ccc(Cl)cc2)cc1-c1ccc(S(N)(=O)=O)cc1,5.43%,-3.03%,-1.89%,4.8%,2.59%,0.32%,1.67%,0.85,3.11%,0.56%
CN1CCC(n2cnc(-c3ccc(F)cc3)c2-c2ccnc(NCCO)n2)CC1,3.15%,-1.01%,3.27%,3.91%,2.41%,1.87%,2.25%,-3.16,4.51%,9.04%
Cc1c2ccc(N(C)c3ccnc(Nc4cccc(S(N)(=O)=O)c4)n3)cc2nn1C,3.53%,-1.71%,-3.4%,4.71%,14.4%,6.47%,29.9%,0.59,1.94%,1.12%
CC1=C(C(=O)Nc2ccc3[nH]ncc3c2)C(c2ccc(F)cc2)N=C(c2ccc(C(F)(F)F)nc2)N1 (stereo not given),1.85%,-1.07%,-0.7%,2.87%,4.33%,2.9%,4.49%,4.33,-3.27%,-0.6%
CNC(=O)c1ncccc1Nc1nc(Nc2cc3c(cc2OC)CCCN3C(=O)CN(C)C)nc2[nH]ccc12,2.94%,-1.98%,-0.43%,3.55%,1.58%,1.46%,4.15%,-2.24,1.56%,3.95%
CN1CCC(C(=O)Nc2n[nH]c3nc(-c4ccc(O)cc4)c(Br)cc23)CC1,7.35% and 7.26%,-0.9% and -1.12%,0.97% and -0.81%,4.19% and 1.14%,2.06% and 2.14%,1.92% and 0.51%,1.89% and 0.99%,2.14,-0.62% and 1.07%,1.72% and 4.51%
COc1cccc(-n2ncc3c(N/N=C/c4ccc(C(=O)NCCN(C)C)cc4)ncnc32)c1,4.67%,-1.63%,-2.59%,2.48%,20.2%,4.52%,16.3%,-3.13,5.75%,5.89%
CCn1c(-c2nonc2N)nc2cncc(C(=O)NCCNC)c21,4.44%,-1.97%,-2.66%,4.3%,2.53%,0.31%,1.82%,1.26,0.69%,0.59%
c1cnn2ncc(-c3ccnc(NCCCN4CCOCC4)n3)c2c1,3.02%,-1.76%,-3.38%,6.11%,8.31%,7.14%,7.98%,1.61,9.05%,-6.03%
CS(=O)(=O)CCNCc1ccoc1-c1ccc2ncnc(Nc3ccc(OCc4ccccc4)cc3)c2c1,0.43%,-0.09%,-1.85%,1.09%,2.87%,0.63%,4.62%,9.16,-0.68%,0.65%
CS(=O)(=O)Nc1ccc(-c2ccc3c(NC(=O)C4CC4)n[nH]c3c2)cc1,2.05%,-1.28%,-3.34%,2.67%,4.34%,0.92%,1.63%,-0.54,-0.98%,2.34%
OCCCNc1nccc(-c2c(-c3ccc(F)cc3)nn3cc(C(F)(F)F)ccc23)n1,2.13%,-1.12%,-3.43%,2.12%,2.75%,4.76%,4.87%,4.2,-3.41%,-0.34%
COc1cc(Nc2ncc(-c3ccccc3)o2)cc(OC)c1,3.94%,-2.65%,-2%,8.32%,6.87%,5.4%,5.83%,0.33,3.11%,2.1%
O=C(O[C@H]1CN[C@H](C#Cc2cc3ncnc(Nc4ccc5c(cnn5Cc5ccccc5)c4)c3s2)C1)N1CCOCC1,-0.96%,-2.05%,-3.6%,-1.75%,7.49%,0.29%,9.02%,1.41,2.11%,2.86%
CN1CCN(Cc2ccc(-c3cc4ncnc(Nc5ccc(OCc6cccc(F)c6)c(Cl)c5)c4s3)o2)CC1,2.94% and 2.8%,-2.39% and -1.61%,-2.07% and 0.69%,1.34% and 4.72%,2.47% and 5.81%,1.29% and 2.75%,3.39% and 4.31%,0.91,1.06%,10.5% and 0.88%
NS(=O)(=O)c1cccc(N/C=C2\C(=O)Nc3ccccc32)c1,2.84%,-2.16%,-4.31%,4.33%,7.3%,4.26%,7.6%,-1.97,2.07%,7.2%

Structure (SMILES),inhibition [1],inhibition [2],inhibition [3],inhibition [4],inhibition [5],inhibition [6],inhibition [7],inhibition [8] [%],inhibition [9],inhibition [10]
COc1ccccc1-c1cc(/C=C2\C(=O)Nc3ncc(Br)cc32)cc(Br)c1O,4.01%,-2.27%,-5.25%,8.24%,18.6%,7.45%,13.9%,-5.01,7.13%,0.8%
COc1cccc(Nc2nccc(-c3cnn4ncccc34)n2)c1,9.23%,-0.98%,4.98%,3.25%,17%,3.95%,19.1%,-0.93,11.1%,0.27%
O=C(O[C@H]1CN[C@H](C#Cc2cc3ncnc(Nc4ccc(OCc5cccc(F)c5)c(Cl)c4)c3s2)C1)N1CCOCC1,3.47%,-2%,0.44%,4.94%,26.9%,3.37%,15.8%,-0.81,1.44%,0.99%
NS(=O)(=O)c1ccc(N/N=C2\C(=O)Nc3ccc(C(=O)NCc4ccncc4)cc32)cc1,2.56%,-1.11%,2.06%,0.9%,0.8%,0.21%,0.37%,-0.51,-0.17%,-0.37%
CS(=O)(=O)Nc1ccc(-c2cc(-c3ccccc3)cc(C(N)=O)c2N)cc1,1.43%,-1.01%,-1.76%,3.24%,3.21%,3.22%,3.77%,0.42,-0.01%,-1.73%
CC1=C(C(=O)Nc2ccc3[nH]nc(C)c3c2)C(c2ccc(C(F)(F)F)cc2)CC(=O)N1 (stereo not given),2.82%,-1.2%,-2.95%,2.05%,2.21%,2.89%,3.84%,4.33,-1.82%,0.96%
CN(C)CCNC(=O)Nc1ccc(N(C)c2ccnc(Nc3ccc(CS(C)(=O)=O)cc3)n2)cc1,2.24%,-1.44%,-2.68%,2.6%,3.13%,2.63%,5.9%,2.65,15.7%,0.26%
CCS(=O)(=O)c1ccc(OC)c(Nc2ncc(-c3cccc(F)c3)o2)c1,4.78%,-0.63%,0.45%,5.95%,5.75%,2.23%,4.91%,0.49,-1.64%,-1.2%
CCCNc1cccc(-n2ncc3c(N/N=C/c4ccncc4)ncnc32)c1,0.33%,0.43%,3.51%,1.36%,3.81%,3.31%,14.7%,5.69,4.32%,0.21%
NS(=O)(=O)c1ccc(N/N=C2\C(=O)Nc3cccc(CCc4ccncc4)c32)cc1,0.75%,-0.62%,-1%,0.59%,1.55%,0.97%,3.61%,2.1,1.01%,1.36%
COc1cc(N2CCN(C(C)C)CC2)ccc1Nc1nc(Nc2cccc3ncccc23)c2cc[nH]c2n1,-0.51%,-1.39%,-1.2%,-0.92%,1.96%,-1.65%,4.18%,5.9,-2.85%,0%
COc1cc2c(cc1Nc1nc(Nc3cccc(F)c3C(N)=O)c3cc[nH]c3n1)N(C(=O)CN1CCN(C(C)C)CC1)CC2,2.81%,-3.13%,-1.66%,0.54%,0.15%,-1.97%,-0.26%,-0.22,0.87%,0.42%
CNC(=O)c1cncc(/C=C/c2ccccc2C)c1,1.72%,-0.49%,2.3%,2.18%,2.76%,1.24%,0.42%,-3.61,7.59%,0.67%
COc1cc(N2CCN(C(C)C)CC2)ccc1Nc1nc(Nc2cccc(F)c2C(=O)O)c2cc[nH]c2n1,1.52%,-1.29%,5.69%,2.86%,4.42%,-0.59%,-3.11%,2.44,0.72%,-1.3%
Cn1c(-c2nonc2N)nc2cnccc21,2.23%,-3.06%,-4.33%,1.04%,3.15%,1.35%,1.72%,1.38,-3.7%,-0.45%
